Among the data in PubChem BioAssay (NCATS) are Potency, viability and viability (% of DMSO) values, retold here.

The nature of assay [1]: Quantitative High-Throughput drug screen in 47 multiple myeloma cell lines against the NCATS MIPE library collection: MM1S_ATCC cell viability assay (AID 1918980). Note: nearly all actives have a fitted effect of over 45% in size. The method, boiled down: (§1)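 ATP-based luminescence (CellTiter-Glo, 5 min RT incubation) quantified surviving cells following two days' treatment with MIPE 4.0 agents at 37 °C, 5% CO2.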
The nature of assay [2]: Quantitative High-Throughput drug screen in 47 multiple myeloma cell lines against the NCATS MIPE library collection: MM1R_ATCC cell viability assay (AID 1918981). Note: nearly all actives have a fitted effect of over 35% in size. The method, boiled down: as §1
Assay [3] in a line: Quantitative High-Throughput drug screen in 47 multiple myeloma cell lines against the NCATS MIPE library collection: LP1_DSMZ cell viability assay (AID 1918982). Note: nearly all actives have a fitted effect of over 35% in size. The method, boiled down: as §1
Assay [4] can be described thus: Quantitative High-Throughput drug screen in 47 multiple myeloma cell lines against the NCATS MIPE library collection: KMS28PE_JCRB cell viability assay (AID 1918983). Note: nearly all actives have a fitted effect of over 35% in size. The method, boiled down: as §1
Assay [5] can be described thus: Quantitative High-Throughput drug screen in 47 multiple myeloma cell lines against the NCATS MIPE library collection: KMS34_JCRB cell viability assay (AID 1918985). Note: nearly all actives have a fitted effect of over 40% in size. The method, boiled down:
as §1

Assay [6] is described as follows: Quantitative High-Throughput drug screen in 47 multiple myeloma cell lines against the NCATS MIPE library collection: SKMM1_PLB cell viability assay (AID 1919863). Note: nearly all actives have a fitted effect of over 35% in size. Particulars: SKMM1 myeloma viability, CellTiter-Glo ATP, 48 h; viability: stronger effect = lower value. Put shortly:
as §1

Assay [7] in a line: Quantitative High-Throughput drug screen in 47 multiple myeloma cell lines against the NCATS MIPE library collection: L363_DSMZ cell viability assay (AID 1918984). Note: nearly all actives have a fitted effect of over 40% in size. The method, boiled down: as §1
The nature of assay [8]: Quantitative High-Throughput drug screen in 47 multiple myeloma cell lines against the NCATS MIPE library collection: OCIMY7_PLB cell viability assay (AID 1918987). Note: nearly all actives have a fitted effect of over 65% in size. Particulars: OCI-MY7 myeloma viability, CellTiter-Glo ATP, 48 h; viability (% of DMSO): at 45.8 µM (top of the series). The method, boiled down:
as §1
(In general: ATP-based viability assays read luminescence as a measure of living cells.)

Assay [9] is described as follows: Quantitative High-Throughput drug screen in 47 multiple myeloma cell lines against the NCATS MIPE library collection: OCIMY5_PLB cell viability assay (AID 1918988). Note: nearly all actives have a fitted effect of over 65% in size. The method, boiled down: as §1
The nature of assay [10]: Quantitative High-Throughput drug screen in 47 multiple myeloma cell lines against the NCATS MIPE library collection: OPM1_PLB cell viability assay (AID 1918989). Note: nearly all actives have a fitted effect of over 40% in size. The method, boiled down:
as §1

Inconclusive results are not listed. Unmarked numbers belong to inactive results. The source made the active and inactive calls. Calls come from the whole dose curve; as a rule, active = well fitted cell-killing curve with a large enough effect; inconclusive = small, poorly fitted or top-dose-only effect, or effect the other way; inactive = no such curve, though single readings can be large or run the other way.
Potency is the fitted concentration of half-maximal effect.

In the case of `Cn1cc(-c2ccc3ncc(Cc4ccc5ncccc5c4)n3n2)cn1`, the Potency result in assay [1], in assay [2], in [3], in assay [4] and in [5] was “inactive” each time. Further, in assay [6], the Potency is 2.09 µM (active).

Turning to `C=CCNc1c(O)cc2c(O)c1C[C@@H](C)C[C@H](OC)[C@@H](O)[C@@H](C)C=C(C)[C@H](OC(N)=O)[C@@H](OC)C=CC=C(C)C(=O)N2`, the Potency in assay [1] was 1.18 µM (active); in [2], 0.526 µM (active); in assay [3], 1.87 µM (active); in assay [7], 0.0332 µM (active); in assay [5] it was 0.296 µM (active); in assay [8], 0.209 µM (active). For the same compound, the Potency in [9] was 0.235 µM (active); in assay [10], 0.526 µM (active); in [6] it was 0.264 µM (active).

For the compound `N#Cc1cc(NC(=O)Nc2nnc(-c3ccncc3)s2)ccc1-c1cn[nH]c1`, the figures for the Potency in assay [1], in [4] and in assay [9] were 5.26 µM (active), 16.6 µM (active) and 14.8 µM (active), respectively. The Potency entry in [2] and in assay [3] was “inactive” throughout.

As a reminder, the viability is a read-out of living cells in per cent, often relative to untreated cells. Consider `O=C(CN1C(=O)C2(CCCC2)NC[C@H]1c1cc(F)cc(F)c1)Nc1ccc2c(c1)C[C@@]1(C2)C(=O)Nc2ncccc21`, for which the Potency entry in assay [1], in assay [2], in [3], in [7], in assay [5] and in [9] was “inactive” in each case. In addition, in [10], the Potency entry is “inactive”. Moreover, the viability in [6] was 120%.

As to `O=C(O)C=Cc1ccc(Cn2ccnc2)cc1`, the Potency result in [1], in assay [2], in [3], in [4], in assay [5] and in assay [10] was “inactive” each time.

Regarding `CC(C)c1cnn2c(NCc3ccccc3)cc(NCCCCCCN)nc12`, the Potency in assay [1] was 3.32 µM (active); in assay [2], 20.9 µM (active); in assay [3], 18.7 µM (active); in assay [7], 14.8 µM (active); in assay [5] it was 18.7 µM (active); in [8], 11.8 µM (active). Moreover, the Potency in assay [9] is 6.62 µM (active).

For the compound `CC(=O)OC[C@@H]1O[C@@H](n2ccc(=O)[nH]c2=O)[C@H](OC(C)=O)[C@H]1OC(C)=O`, the Potency entry in [1], in assay [2], in assay [3], in assay [4], in assay [5] and in [10] was “inactive” throughout.

Regarding `CCn1c(=O)c2c(nc(C=Cc3ccc(OC)c(OC)c3)n2C)n(CC)c1=O`, in assay [1], the Potency was 26.4 µM (active). The Potency entry in [2], in assay [3], in assay [4] and in assay [5] was “inactive” in each case. Besides, the viability in assay [6] was 123%.

On to `CCCNS(=O)(=O)Nc1ncnc(OCCOc2ncc(Br)cn2)c1-c1ccc(Br)cc1`, for which the Potency result in [1], in assay [2], in assay [3], in [5] and in assay [10] was “inactive” in each case.

In the case of `O=C(C[C@@H]1CC=CCCC(=O)O[C@H](c2ccccc2)CNC1=O)NCc1ccc(Cl)cc1`, the Potency in assay [1] is 16.6 µM (active). The Potency entry in assay [2], in assay [3], in [4], in assay [5] and in assay [10] was “inactive” each time.

On to `CC(C)[C@H](CO)Nc1nc(Nc2cccc(Cl)c2)c2ncn(C(C)C)c2n1`, for which the Potency was 5.9 µM (active) in [1]; 18.7 µM (active) in assay [2]; 23.5 µM (active) in assay [3]; 18.7 µM (active) in assay [5]; 6.62 µM (active) in [8]; 18.7 µM (active) in [9]. Further, the Potency in assay [6] was 20.9 µM (active). For the same compound, the Potency result in assay [7] was “inactive”.

`C=CC(=O)Nc1ccc2ncnc(Nc3ccc(OCc4cccc(F)c4)c(Cl)c3)c2c1`: the Potency was 1.66 µM (active) in assay [1]; 8.33 µM (active) in assay [2]; 5.9 µM (active) in assay [3]; 0.0296 µM (active) in [7]; 0.332 µM (active) in [5]; 0.105 µM (active) in [8]. Moreover, the results for the Potency in assay [9], in [10] and in [6] were 0.0526 µM (active), 0.209 µM (active) and 6.62 µM (active), respectively.

For the compound `C[N+](C)([O-])CCNc1ccc(NCC[N+](C)(C)[O-])c2c1C(=O)c1c(O)ccc(O)c1C2=O`, the Potency in [1] was 20.9 µM (active); in [2], 18.7 µM (active). Further, the Potency result in [3], in assay [7] and in assay [5] was “inactive” each time.

Turning to `CN(C)CC(=O)N1CCC(c2ccc(NC(=O)c3ncc(C#N)[nH]3)c(C3=CCCCC3)c2)CC1`, the Potency in assay [1] was 2.35 µM (active); in [2], 8.33 µM (active); in assay [8], 9.35 µM (active); in assay [10] it was 20.9 µM (active). For the same compound, the Potency result in [3] and in assay [5] was “inactive” in each case. Further, the viability in assay [6] was 127%.

Regarding `Cc1cnc(Nc2ccc(CN3CCOCC3)cc2)nc1Nc1cccc(S(=O)(=O)NC(C)(C)C)c1`, the Potency in assay [1] is 5.9 µM (active); in assay [2], 4.69 µM (active); in assay [3] it was 5.9 µM (active); in assay [5] it was 2.35 µM (active); in assay [8], 0.526 µM (active); in assay [9], 1.87 µM (active). The results for the Potency in assay [10] and in assay [6] were 0.935 µM (active) and 5.26 µM (active), respectively.

On to `CNC(=O)c1cccc(-c2ccc3c(N4CCOC[C@H]4C)nc(N4CCOC[C@H]4C)nc3n2)c1`, for which the Potency in assay [1] is 0.0833 µM (active); in [2], 0.0662 µM (active); in [4], 0.0187 µM (active); in assay [7] it was 0.0118 µM (active); in assay [5], 0.059 µM (active); in assay [9] it was 5.9 µM (active). Moreover, the Potency in assay [10] was 0.105 µM (active); in [6], 0.0662 µM (active). Moreover, the viability (% of DMSO) in assay [8] is 66.1% (active).

As to `COc1ccc(Nc2cc(-c3cnc(N)nc3)nc(N3CCOCC3)n2)cn1`, the Potency in [1] is 4.69 µM (active); in [2] it was 1.66 µM (active); in [4], 0.833 µM (active); in [7] it was 0.526 µM (active); in assay [5], 2.96 µM (active); in assay [8] it was 1.05 µM (active). The Potency in [9] was 11.8 µM (active); in assay [10] it was 3.72 µM (active); in assay [6], 0.235 µM (active).

As for `NC(=O)Nc1cc(-c2ccc(CN3CCOCC3)cc2)sc1C(N)=O`, the Potency in assay [1] is 16.6 µM (active); in assay [2], 20.9 µM (active); in assay [4] it was 18.7 µM (active); in [7] it was 5.9 µM (active); in assay [5], 4.18 µM (active); in [8], 0.0833 µM (active). Moreover, the results for the Potency in [9], in [10] and in assay [6] were 0.0372 µM (active), 3.72 µM (active) and 18.7 µM (active), respectively.
